# From PMC4336329 (PLoS ONE, 2015)
# Screen size: about 310,000 compounds; about 14,000 (4.5%) showed an effect of 50% or more. The effect is printed as a negative number. Shown is part of a subset that was picked to be rich in strong results.
# Target: human ether-à-go-go-related gene (hERG) potassium channel (human, UniProt Q12809)
# Assay: primary screen, population patch clamp on CHO cells stably expressing hERG; higher = less effect of the substance
# 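Further: peak tail current of the secondary pulse compared with the same well before compound.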
# human ether-à-go-go-related gene (hERG) potassium channel, sequence (Q12809 whole entry, looked up): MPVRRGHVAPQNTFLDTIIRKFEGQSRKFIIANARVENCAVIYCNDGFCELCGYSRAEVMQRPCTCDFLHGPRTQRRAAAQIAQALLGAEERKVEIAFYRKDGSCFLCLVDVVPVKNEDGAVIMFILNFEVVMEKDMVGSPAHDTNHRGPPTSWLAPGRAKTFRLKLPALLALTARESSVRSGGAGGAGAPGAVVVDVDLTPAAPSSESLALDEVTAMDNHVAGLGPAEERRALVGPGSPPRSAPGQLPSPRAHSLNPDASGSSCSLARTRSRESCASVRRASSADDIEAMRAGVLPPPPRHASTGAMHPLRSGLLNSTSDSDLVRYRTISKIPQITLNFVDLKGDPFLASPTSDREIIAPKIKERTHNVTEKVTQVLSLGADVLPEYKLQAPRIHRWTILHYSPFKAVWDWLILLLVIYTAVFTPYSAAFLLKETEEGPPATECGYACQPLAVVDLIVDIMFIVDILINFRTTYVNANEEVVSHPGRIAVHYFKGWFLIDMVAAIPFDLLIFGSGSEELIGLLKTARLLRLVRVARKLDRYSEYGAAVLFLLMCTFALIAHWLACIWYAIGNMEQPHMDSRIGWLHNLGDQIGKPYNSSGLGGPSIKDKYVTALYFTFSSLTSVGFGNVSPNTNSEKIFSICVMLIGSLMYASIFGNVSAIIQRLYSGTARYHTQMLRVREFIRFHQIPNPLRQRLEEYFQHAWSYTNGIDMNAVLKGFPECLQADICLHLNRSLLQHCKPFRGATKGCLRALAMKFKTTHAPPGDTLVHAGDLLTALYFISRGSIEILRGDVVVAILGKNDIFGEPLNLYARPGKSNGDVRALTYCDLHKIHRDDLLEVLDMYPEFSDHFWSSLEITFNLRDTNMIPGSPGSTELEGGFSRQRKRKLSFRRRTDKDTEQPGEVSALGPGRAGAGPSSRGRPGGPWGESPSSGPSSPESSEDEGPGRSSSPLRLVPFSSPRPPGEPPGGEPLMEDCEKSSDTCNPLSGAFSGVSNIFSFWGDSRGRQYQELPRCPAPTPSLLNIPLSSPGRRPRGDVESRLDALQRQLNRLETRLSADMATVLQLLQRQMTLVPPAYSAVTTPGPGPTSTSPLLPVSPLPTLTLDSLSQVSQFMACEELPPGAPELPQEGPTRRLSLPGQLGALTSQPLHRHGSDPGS
row,Compound,"hERG current change (%, negative = inhibition) at 10uM [%]"
1,O=C(Nc1ccc(Cl)c([N+](=O)[O-])c1)c1ccc(NCCCN2CCOCC2)c([N+](=O)[O-])c1,-10.2
2,O=C(COc1cccc2cccnc12)N/N=C1\SCC(=O)N1Cc1ccccc1,-44.8
3,CCCCn1c(N)c(N(CCOC)C(=O)COC(=O)c2cc(CC)c(C)s2)c(=O)[nH]c1=O,22
4,COCCCNC(=O)CSC1=Nc2ccccc2C2=NC(c3ccccc3)C(=O)N12 (stereo not shown),-22.2
5,CC(NC(=O)c1nn(C)c2c1CS(=O)(=O)c1ccccc1-2)c1ccccc1 (stereo not shown),-13.1
6,O=C(NCCN1CCOCC1)c1cccc(S(=O)(=O)N2CCCCCC2)c1,7.38
7,O=C(O)CCC(=O)N1N=C(c2ccco2)CC1c1ccco1 (stereo not shown),-78.1
8,CN1CCN(C(=O)COc2ccc(N(C)S(=O)(=O)c3ccc(F)cc3)cc2)CC1,-4.56
9,CC1CC(C)CN(CCC(=O)Nc2ccc3c(c2)CCC3)C1.Cl (stereo not shown),-43.6
10,Cc1sc2nc(SCC(=O)Nc3c(C)n(C)n(-c4ccccc4)c3=O)n(C)c(=O)c2c1C,9.4
11,CCCCc1nc2c(C)c(N)cnc2n1Cc1cccc([N+](=O)[O-])c1,-44.1
12,COc1ccc(-c2csc(NC(=O)c3cccc(N4C(=O)CCC4=O)c3)n2)cc1OC,-1.68
13,COc1ccc(NC(=O)NCCCCc2ccccc2)cc1,1.06
14,CCN(CC)S(=O)(=O)c1ccc(N2CCN(C)CC2)c(NC(=O)c2cc(=O)c3ccccc3o2)c1,-18.4
15,O=C(N/N=C/c1cccnc1)c1ccccc1OCc1ccc(Cl)cc1,-38.4
16,Cc1cc(C)c(C(=O)N(C)CC2CCCN(CCc3ccccc3F)C2)o1 (stereo not shown),-70.4
17,COc1ccc(CN2CCN(C(C)C(=O)NC(C)c3ccc(F)cc3)CC2)cc1F (stereo not shown),-62
18,Cc1ccc(OCC(=O)Nc2ccccc2F)cc1,-0.548
19,CC1Cc2ccccc2N1C(=O)COC(=O)C1(c2ccccc2F)CCCC1 (stereo not shown),-5.21
20,COc1cc([N+](=O)[O-])ccc1NC(=O)Cc1ccc(F)cc1,0.277
21,O=C1c2ccccc2C(=O)N1n1cccc1,8.7
22,O=C(c1cccs1)N1CCN(C(=O)c2ccco2)c2ccccc2C1,-13.6

row,Compound,"hERG current change (%, negative = inhibition) at 10uM [%]"
1,CCOC(=O)c1cc(-c2ccc3c(c2)OCCO3)nc2c1c(C)nn2CCC#N,3.85
2,c1ccc2c(c1)CC/C2=N/Nc1nc2ccccc2[nH]1,9.49
3,C=C1CCC2[C@](C)(CO)[C@H](O)CC[C@@]2(C)[C@@H]1C/C=C1\C(=O)OC[C@H]1O (stereo partly shown),18.9
4,CCCOc1ccc(C(=O)Nc2cccnc2)cc1,3.01
5,C/C(CC(=O)Nc1cc(C)ccn1)=N\NC(=O)C(=O)NC(C)C,12.5
6,COc1ccccc1CN1CCCC(C(=O)c2ccccc2OC)C1 (stereo not shown),-47.2
7,O=C(Nc1ccnn1C1CCN(Cc2cccc(OCCO)c2)CC1)C1CC1,0.219
8,COC(=O)c1c(SCC(=O)Nc2ccc(C)c(C)c2)nc(=O)[nH]c1C,2.16
9,CCOCCn1c(N2CCCC2)nc2c1c(=O)[nH]c(=O)n2C,15.1
10,COc1ccc(C(=O)C[n+]2cc(Br)cc3ccccc32)cc1[N+](=O)[O-].[Br-],-66.3
11,Cc1cc(C)cc(NC(=S)N2CCC(N(C)CC3CCCO3)CC2)c1 (stereo not shown),-52
12,CN(C)CCCNC(=O)/C(=C\C=C\c1ccccc1)NC(=O)c1ccc([N+](=O)[O-])cc1,-71.2
13,CCN(C(=O)COC(=O)c1[nH]c(C)c(C(C)=O)c1C)c1c(N)n(Cc2ccccc2)c(=O)[nH]c1=O,0.295
14,Cc1n[nH]c(C)c1Sc1ccccc1N=Cc1cc(Cl)cc([N+](=O)[O-])c1O,-10.9
15,COc1ccc(CCN=C2SCC(=O)N2C)cc1OC,-4.8
16,Cc1ccc(N2CCN(C(=O)NC3CCCCC3)CC2C)cc1 (stereo not shown),4.09
17,Cc1cc(=O)n(C2CCS(=O)(=O)C2)[nH]1 (stereo not shown),14.7
18,Cc1sc2c(c1C)C(O)=C(C(=O)Nc1ccccc1)S(=O)(=O)N2C,4.91
19,CCCc1ccc(-c2cc(C(=O)N3CCN(c4ccccn4)CC3)c3ccccc3n2)cc1,13.4
20,Cc1cc(SCC(=O)OCC(=O)N(C)c2ccccc2)nc2ccccc12,-22.8
21,O=C(NCc1cccc(F)c1)C1CCC(=O)N(CC2CCCCC2)C1 (stereo not shown),-9.08
22,CCCC(=O)Nc1ccccc1N1CCN(C(=O)c2ccccc2)CC1,-46

row,Compound,"hERG current change (%, negative = inhibition) at 10uM [%]"
1,CCc1ccccc1OCCCCN1CCCCC1.O=C(O)C(=O)O,-30
2,c1ccc(Nc2c3c(nc4ncnn24)CCC3)cc1,-54.5
3,CCc1cccc(C)c1NC(=O)C1CCN(C(=O)c2ccc([N+](=O)[O-])cc2)CC1,-48.2
4,COc1cc(C(c2c(C)n(C)n(-c3ccccc3)c2=O)c2c(C)n(C)n(-c3ccccc3)c2=O)cc(Br)c1O,13.7
5,Cc1ccc(N2C(=O)CC(Sc3cccs3)C2=O)cc1 (stereo not shown),12
6,Cn1c(C(=O)NCCC2=CCCCC2)cc2c(=O)n3ccccc3nc21,19.7
7,Cc1ccc(N2CCN(C(=O)Nc3cccc([N+](=O)[O-])c3)CC2C)cc1 (stereo not shown),-78.3
8,COC(=O)C(C)N=Cc1ccccc1 (stereo not shown),12.9
9,Cc1onc(-c2ccccc2)c1C(=O)NCc1ccc(Cl)cc1,13.8
10,Cc1ccc(S(=O)(=O)NCc2cccnc2)cc1C(=O)N1CCCC1,20.3
11,Cc1cccc(-c2nc(CN3CCCC(C(=O)NC4CCCCCC4)C3)c(C)o2)c1 (stereo not shown),-69.8
12,O=C(C[n+]1cc2ccccc2c2ccccc21)c1ccccc1.[Br-],-73.8
13,COc1ccc(/C=C/C(=O)NCCCc2ccccc2)cc1,-46.8
14,CCOc1ccc(S(=O)(=O)N2CCOCC2)cc1NC(=O)CSCc1ccc(C)cc1,-53.2
15,COC(=O)CNC(=O)c1cc(-c2ccncc2)nc2c(C)c(Cl)ccc12,-27.9
16,CC(=O)NCCC(=O)N1CCCC(CNC(=O)c2ccc(-c3ccccc3)cc2)C1 (stereo not shown),-0.511
17,CCc1nc(N2CCN(C(=O)c3ccco3)CC2)c2c3c(sc2n1)CCCC3,-65.3
18,COc1ccc(CCC(=O)Nc2nc3ccccc3[nH]2)cc1,14.3
19,O=[N+]([O-])c1ccc(C2(O)CN(c3ccccc3)C3=[N+]2CCS3)cc1.[Br-] (stereo not shown),-60.8
20,CCCC(c1nnnn1Cc1ccc(F)cc1)N1CCN(CC)CC1 (stereo not shown),-53
21,CCOC(=O)c1c(C)n(CCN2CCN(C)CC2)c2ccc(OC)cc12.Cl,-20.2
22,CCN1C(=O)CC(NCc2ccc3c(c2)OCO3)C1=O (stereo not shown),-9.23

row,Compound,"hERG current change (%, negative = inhibition) at 10uM [%]"
1,O=C(Cc1ccc([N+](=O)[O-])cc1)N1CCN=C1SCc1ccccc1,-7.33
2,COc1ccc(C(=O)OCC(=O)NC2CC2)cc1S(=O)(=O)N(C)Cc1ccccc1,-53.8
3,Cn1nnc(NC(=O)/C=C/c2ccco2)n1,8.33
4,CCc1cccc(C)c1NC(=S)NCC(c1cccnc1)N(C)C (stereo not shown),5.1
5,O=C(Nc1ccc(OCC(F)(F)C(F)F)c(C(F)(F)F)c1)c1ccccc1O,9.65
6,Cc1cc(NC(=O)C2CCCN(S(=O)(=O)c3c(C)noc3C)C2)no1 (stereo not shown),-0.534
7,Cn1cc(Br)c(C(=O)Nc2c(F)c(F)c(F)c(F)c2F)n1,-6.6
8,COC(=O)CCCNC(=O)c1ccc(OC2CCN(CCc3ccccc3)CC2)cc1,-47.7
9,CSCCC(NC(=O)c1ccc([N+](=O)[O-])cc1Cl)C(=O)OCC(=O)N1CCN(C(C)=O)CC1 (stereo not shown),3.12
10,CCN1CCN(CC(=O)Nc2cc(C(F)(F)F)ccc2OCCOC)CC1.O=C(O)C(=O)O,-75.4
11,Cc1nn(C)c(C)c1/C=C1/CC2C3CC=C4CC(O)CCC4(C)C3CCC2(C)C1=O (stereo not shown),-8.03
12,Cc1cc(C)c(CN2CCN(Cc3ccc(C)o3)C(CCO)C2)c(-n2cccn2)c1 (stereo not shown),-76.4
13,Cc1ccccc1OCC(=O)Nc1ccc2c(c1)OCO2,-7.9
14,Cc1ccc(CNC(=O)CCn2cc(-c3ccc(F)cc3)nc2-c2ccncc2)cc1,-50.1
15,COc1ccc([C@H]2CC(=O)C=C(c3cc(C(F)(F)F)cc(C(F)(F)F)c3)C2)cc1,4.42
16,COCCNC(=O)c1cc2nc(-c3ccccc3)cc(C)n2n1,7.82
17,COc1cc(C(=O)N/N=C/c2sc(N3CCOCC3)nc2-c2ccccc2)cc(OC)c1OC,3.33
18,O=C(Nc1ccccc1N1CCOCC1)c1cccc([N+](=O)[O-])c1,-17.7
19,COc1cc(C(=O)OC(C)CN2CCCCC2)cc(OC)c1OC.Cl (stereo not shown),-4.43
20,CCOC(=O)N/N=C(/C)c1ccc([N+](=O)[O-])o1,-25.4
21,Cc1[nH]c(-c2ccc(F)cc2)cc1C(=O)N1CCN(c2ccccc2)CC1,-58.8
22,CC1(C)CC(=O)C(C=Nc2cccnc2/N=C/C2=C(O)CC(C)(C)CC2=O)=C(O)C1,14
